Screening data (PubChem)
Sampled rows, rich in hits. Any-hit rate of the full collection: about 2.9%.
PAFAH2 inh: inhibitors of human PAFAH2; recombinant PAFAH2, FP-rhodamine activity probe, fluorescence polarization; AID 492956; inhibition, % at 3.39 µM; 0.99% of 340,000 active;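 active = inhibition above the mean over all tested compounds plus 3 SD, cut at about 30% in these data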;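 note: inhibitors block probe labeling of enzyme so polarization drops; 0% = enzyme with DMSO and 100% = wells lacking PAFAH2 protein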
PME-1 primary: blocks human protein phosphatase methylesterase 1; recombinant PME-1, FP-Rh probe fluorescence polarization; 0.53% of 320,000 active; Q9Y570; inhibition, % at 5.9 µM;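 active = inhibition above the campaign mean of all compounds plus 3 SD, cut at about 26% in these data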;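 note: competitive labeling of PME-1 active site by serine hydrolase directed probe; 0% = PME-1 with DMSO and 100% = wells lacking PME-1 enzyme; inhibitors block probe labeling so polarization falls and inhibition rises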
Target sequence (Q9Y570 whole entry, looked up): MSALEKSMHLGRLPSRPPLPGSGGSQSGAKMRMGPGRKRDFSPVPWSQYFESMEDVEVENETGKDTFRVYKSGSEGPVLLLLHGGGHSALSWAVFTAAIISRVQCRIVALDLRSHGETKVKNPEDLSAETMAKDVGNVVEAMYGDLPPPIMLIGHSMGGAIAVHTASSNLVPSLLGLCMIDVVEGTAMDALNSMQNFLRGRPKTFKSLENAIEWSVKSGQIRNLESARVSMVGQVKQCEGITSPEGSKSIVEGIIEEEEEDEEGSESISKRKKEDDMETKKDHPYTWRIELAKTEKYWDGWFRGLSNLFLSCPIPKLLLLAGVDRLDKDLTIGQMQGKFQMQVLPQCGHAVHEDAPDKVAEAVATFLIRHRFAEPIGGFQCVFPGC
PAFAH1B2 FP inh: blocks human PAF acetylhydrolase 1b catalytic subunit 2; P68402; recombinant PAFAH1B2, FP-rhodamine activity probe, fluorescence polarization; inhibition, % at 3.39 µM; 1.2% of 340,000 active;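 active = inhibition above the mean of all tested compounds plus 3 SD, cut at about 24% in these data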;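 note: 0% = enzyme with DMSO and 100% = wells lacking PAFAH1B2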
Fam108B inh: blocks mouse Fam108B hydrolase in RBBP9 counter-screen; recombinant Fam108B, FP-Rh probe fluorescence polarization; inhibition, % at 9.51 µM; 0.33% of 300,000 active;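 active = inhibition above the screen mean inhibition plus 3 SD, computed separately per campaign, cut at about 18% in these data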;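 note: inhibitors lower polarization as less probe binds the enzyme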
PAFAH1B3 inh: blocks human PAF acetylhydrolase 1B catalytic subunit 3; 0.28% of 340,000 active; inhibition, % at 3.39 µM; recombinant PAFAH1B3, FP-rhodamine probe, fluorescence polarization;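 active = inhibition above the screen-wide average of all tested compounds plus 3 SD, cut at about 25% in these data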;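 note: 0% = enzyme with DMSO only and 100% = wells lacking PAFAH1B3 protein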
Target sequence (Q15102 whole entry, looked up): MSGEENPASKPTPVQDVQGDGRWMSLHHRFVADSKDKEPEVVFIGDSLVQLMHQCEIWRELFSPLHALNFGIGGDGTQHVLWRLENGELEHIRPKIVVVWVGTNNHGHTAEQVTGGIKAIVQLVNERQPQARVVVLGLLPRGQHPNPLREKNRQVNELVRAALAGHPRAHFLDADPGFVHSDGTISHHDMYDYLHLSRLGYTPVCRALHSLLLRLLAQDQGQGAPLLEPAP
pPAFAH FP inh: pPAFAH (human) enzyme inhibition; Q13093; recombinant pPAFAH, FP-rhodamine probe fluorescence polarization; inhibition, % at 3.39 µM; 1.5% of 330,000 active;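 active = inhibition above the mean inhibition across the screen plus 3 SD, cut at about 25% in these data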;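 note: inhibitors block binding of the rhodamine activity-based probe so polarization drops; 0% = enzyme with DMSO and 100% = wells lacking pPAFAH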
* = called active by the depositor; . = not tested or not shown.

SMILES | PAFAH2 inh | PME-1 primary | PAFAH1B2 FP inh | Fam108B inh | PAFAH1B3 inh | pPAFAH FP inh
Nc1cc(C(=O)O)ccc1Sc1ccccc1C(=O)O | 1.4 | 2.3 | 2.7 | -0.3 | 10.9 | 2.8
CCOC(=O)c1sc2cc([N+](=O)[O-])cc(SCCO)c2c1N | -7.7 | -7.3 | -4.8 | -1.4 | 3.9 | 3.0
CC(C)c1ccc(N2C(=O)CC(Sc3nc4ccccc4o3)C2=O)cc1 (stereo not drawn) | -7.7 | -0.9 | 25.9* | 4.2 | 10.3 | 5.0
O=c1c(OC2OC(CO)C(O)C(O)C2O)c(-c2ccc(O)c(O)c2)oc2cc(O)cc(O)c12 (stereo not drawn) | -6.9 | -15.9 | 2.9 | -3.0 | 46.0* | 28.5*
Cc1nn(C)c(C)c1CN(Cc1nc(-c2ccc(F)cc2F)oc1C)C1CC1 | 6.5 | 11.1 | 1.9 | 0.3 | 3.7 | -0.9
Cc1c(C(c2ccccc2O)c2c(C)n(C)n(-c3ccccc3)c2=O)c(=O)n(-c2ccccc2)n1C | -4.7 | 0.8 | 3.7 | 2.7 | 12.3 | 6.3
Cc1ccc(NS(=O)(=O)c2cccc(C(=O)NCC3CCCO3)c2)cc1 (stereo not drawn) | -0.1 | 4.9 | 1.8 | 2.0 | 3.2 | 30.5*
CNc1ccc(Br)cc(C(=O)/C=C/c2ccc(OC)cc2OC)c1=O | 13.1 | 0.7 | 2.0 | 12.3 | 17.5 | 24.7*
O=C(Cc1ccc(Cl)cc1)N1CCOCC1 | 4.2 | -0.5 | 3.5 | -4.2 | 7.0 | 2.7
CCCc1ccc2oc(C(=O)N3CCC(COC)C3)c(C)c2c1 (stereo not drawn) | 9.5 | 5.1 | 4.9 | 4.6 | -1.8 | 26.8*
O=S(=O)(Nc1ccc(Cc2ccncc2)cc1)c1ccc(Br)s1 | 2.9 | 20.4 | 10.1 | 0.2 | 9.6 | 26.3*
CNC(=O)NC(=O)C(C)OC(=O)c1ccc(Cl)c(S(=O)(=O)Nc2ccc(F)cc2)c1 (stereo not drawn) | -4.3 | 4.6 | -3.7 | 1.7 | -0.4 | 28.9*
COC(=O)C(C)Sc1ncnc2c1c(-c1ccccc1)cn2-c1ccc(OC)cc1 (stereo not drawn) | -6.5 | -2.4 | -1.4 | -4.7 | 5.2 | 16.8
CCOc1ccc(N(CC(=O)NCc2ccc(OC)cc2)S(=O)(=O)c2c(C)[nH]c(=O)[nH]c2=O)cc1 | 1.3 | -1.1 | 4.0 | 1.5 | 8.1 | -1.4
C[C@H]1CN([C@@H](C)CO)C(=O)c2cc(NC(=O)c3ccncc3)ccc2O[C@H]1CN(C)Cc1ccc(C(=O)O)cc1 | 8.2 | . | 0.6 | . | -0.9 | 2.9
Cc1cc(-c2ccc([N+](=O)[O-])cc2)nc2ccccc12 | 2.8 | 6.6 | 1.0 | 2.7 | 0.6 | 2.7
C[C@H]1CN([C@@H](C)CO)C(=O)c2cccc(NC(=O)Nc3ccc(C(F)(F)F)cc3)c2O[C@@H]1CN(C)C(=O)Nc1ccc(F)cc1 | -24.3 | . | 52.2* | . | -13.3 | 3.2
CCC(C)CCCCCCCCCCC(=O)O (stereo not drawn) | 8.7 | 4.2 | 48.4* | 2.3 | 13.6 | 7.1
CCCCN(C)C1=CC2=CC(=C(C#N)C#N)CCC2CC1 (stereo not drawn) | 14.6 | 41.6* | 9.4 | 6.0 | 16.1 | 17.1
CCC(=O)OC1(C)C(=O)C=C2C=C(CCCCNC(=O)OC(C)(C)C)OC=C2C1=O (stereo not drawn) | . | 3.9 | . | 2.3 | . | 30.1*
CCS(=O)(=O)N1CCN(c2cccc(C)c2C)CC1 | -0.3 | 4.7 | 1.2 | 5.6 | 3.2 | 2.3
COc1ccc(S(=O)(=O)N2CCC(C(=O)NC3CCCCC3C)CC2)cc1 (stereo not drawn) | -11.2 | -5.2 | -0.6 | 3.5 | 1.3 | 1.6
O=C1N[C@@H](c2ccccc2)COC(=O)[C@@H](Cc2ccc(F)cc2)C/C=C\C[C@@H]1CC(=O)N(CCO)Cc1ccccc1 | 1.9 | . | -6.4 | . | 6.8 | 9.2
C=CCn1c(N)c(C(=O)OCCC)c2nc3ccccc3nc21 | -7.4 | 4.0 | 6.1 | 0.2 | 18.9 | -0.3
c1csc(C2Nc3cccc4cccc(c34)N2)c1 | -0.7 | 5.2 | 10.8 | 11.4 | 30.2* | 9.6
SMILES | PAFAH2 inh | PME-1 primary | PAFAH1B2 FP inh | Fam108B inh | PAFAH1B3 inh | pPAFAH FP inh
CC1=NNC(=O)C1CC(=O)N/N=C/C(C)=C/c1ccccc1 (stereo not drawn) | -2.7 | -3.9 | -1.8 | 1.1 | -3.6 | 0.4
Cc1ccc(F)cc1NS(=O)(=O)c1ccc(Cl)s1 | 4.6 | 2.5 | 1.9 | . | 2.1 | 10.4
COc1ccc(CNC(=O)COC(=O)c2ccc(C)c(S(=O)(=O)N3CCOCC3)c2)cc1 | 13.1 | . | 1.8 | . | 4.1 | 13.3
N#Cc1c(SCC(=O)Nc2cccc(F)c2)sc2c(O)cc(=O)[nH]c12 | 14.8 | -23.8 | 8.1 | -0.9 | 18.1 | 29.7*
CC(=O)Nc1ccc(NC(=O)C(C)OC(=O)C2(c3ccc(F)cc3)CCCC2)cc1 (stereo not drawn) | -1.8 | 0.7 | 40.7* | -6.3 | 19.2 | 5.6
COc1cccc(C(=O)Nc2cccc(C(=O)NC3=NN(c4c(Cl)cc(Cl)cc4Cl)C(=O)C3)c2)c1 | -11.8 | 0.6 | 5.4 | 3.8 | 21.9 | 29.9*
O=C(NCc1ccco1)c1c2c(nc3ccccc13)CCC2 | 14.9 | -2.6 | 4.2 | 5.7 | 6.3 | 26.9*
Nc1c(N=Nc2ccccc2F)c(=O)[nH]n1-c1ccccc1 | 1.6 | 35.7* | 2.7 | 10.0 | 9.7 | 7.7
CC1CCCN(C(=O)COC(=O)CNS(=O)(=O)c2ccc3ccccc3c2)C1 (stereo not drawn) | -1.0 | -1.8 | 10.9 | 0.2 | 8.1 | 12.5
O=C(c1ccccc1)c1ccc(N2CCOCC2)cc1 | -6.7 | . | 3.0 | . | 16.1 | .
Cc1ccc(S(=O)(=O)n2ccc3c(OCCOCCSCC(NC(=O)OC(C)(C)C)C(=O)O)cccc32)cc1 (stereo not drawn) | 0.8 | -2.1 | 81.1* | -9.7 | 1.6 | 14.7
O=C(COC(=O)CNC(=O)c1ccc(F)cc1)Nc1cccc(S(=O)(=O)N2CCCC2)c1 | 4.9 | -6.4 | 5.6 | -1.3 | 11.6 | 6.5
COc1ccc(NS(=O)(=O)c2cccc(NC(=O)c3ccccn3)c2)cc1 | -0.3 | -5.2 | -0.7 | -5.2 | -2.4 | 25.7*
Cn1cc(CN2CCCC(C(=O)c3ccc(-c4ccccc4)cc3)C2)cn1 (stereo not drawn) | -4.5 | 0.7 | 0.3 | -1.6 | 6.4 | 5.7
O=C(NCCC1CCCCN1S(=O)(=O)c1ccccc1)C(=O)NCc1ccc(F)cc1 (stereo not drawn) | 1.2 | -5.3 | 26.9* | 3.2 | 2.1 | 9.5
O=C(NCc1cccnc1)C(=O)Nc1nc(C23CC4CC(CC(C4)C2)C3)cs1 | 23.2 | -5.2 | 32.8* | -1.5 | 7.9 | 3.4
CN1CCN(c2oc(Cc3cccc4ccccc34)nc2C#N)CC1 | 2.3 | 6.3 | -1.6 | 1.2 | 0.0 | 6.0
CC(O)CNc1nc2ccccc2n1CC(=O)NCCc1ccc(Cl)cc1 (stereo not drawn) | -0.3 | 7.2 | 27.6* | -0.6 | 1.1 | 4.0
